Bioassay records: PubChem BioAssay, National Center for Advancing Translational Sciences (NCATS)
hNpr1 antagonist – blocks ANP-stimulated signaling of human Npr1 receptor; P16066; HEK293 hNpr1 GloSensor cGMP, ANP-stimulated luminescence; Potency, µM (doses to about 46.3 µM), most hits filed as inhibitors; 76,000 tested, 1.6% active; AID 1347048; calls by dose curve; further: nearly all actives have a fitted effect of over 60% in size
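Compound pre-incubated 30 min at room temperature on GloSensor-loaded HEK293 cells stably carrying hNpr1 and the pGS-40F cGMP biosensor. Stimulation uses hNppA at 0.1 nM final; luminescence is taken at baseline and 20 min post-agonist.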
FLuc inh – inhibitors of firefly (Photinus pyralis) luciferase; purified P. pyralis luciferase, luminescence, biochemical; P08659; Potency, µM (highest dose often 115 µM), most hits filed as inhibitors; 76,000 tested, 2.5% active; further: nearly all actives have a fitted effect of over 65% in size
Target sequence (P08659 whole entry, looked up): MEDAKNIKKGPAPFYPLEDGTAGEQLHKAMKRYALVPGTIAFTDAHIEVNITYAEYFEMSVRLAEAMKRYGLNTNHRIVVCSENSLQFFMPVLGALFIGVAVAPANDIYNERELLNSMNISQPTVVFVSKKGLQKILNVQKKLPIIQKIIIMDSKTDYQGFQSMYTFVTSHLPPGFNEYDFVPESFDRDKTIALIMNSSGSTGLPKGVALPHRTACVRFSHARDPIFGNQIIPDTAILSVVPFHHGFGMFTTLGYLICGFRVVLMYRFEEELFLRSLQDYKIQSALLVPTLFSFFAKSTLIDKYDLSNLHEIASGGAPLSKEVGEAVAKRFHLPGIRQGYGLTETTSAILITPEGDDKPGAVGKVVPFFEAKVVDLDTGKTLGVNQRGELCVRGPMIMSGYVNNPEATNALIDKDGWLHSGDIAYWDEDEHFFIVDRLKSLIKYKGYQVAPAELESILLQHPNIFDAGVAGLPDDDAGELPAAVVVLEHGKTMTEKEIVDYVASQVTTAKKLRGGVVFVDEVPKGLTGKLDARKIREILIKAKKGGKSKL
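Luminescence read by CCD imager after adding enzyme (10nM final) to wells holding compound, titrated in qHTS. Substrates 10uM each D-luciferin and ATP; buffer 50mM Tris acetate pH 7.5, 10mM Mg acetate, Tween-20, BSA.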
3T3 cytotox – kills NIH 3T3 cells; NIH 3T3 viability, CellTiter-Glo ATP luminescence, 48-72 h; Potency, µM (top dose mostly 96.7 µM), most hits filed as inhibitors; 94,000 tested, 4.3% active; AID 1345082; further: nearly all actives have a fitted effect of over 55% in size
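Viability of NIH 3T3 cells after 48 or 72 hr compound treatment at 37 °C was assessed by CellTiter-Glo, with luminescence imaged following a 10 min room-temperature step.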
HEK293 tox – kills HEK 293 cells; Potency, µM (highest dose often 115 µM), most hits filed as inhibitors; 94,000 tested, 6.6% active; HEK 293 viability, ATP luminescence (CellTiter-Glo), 48-72 h; further: nearly all actives have a fitted effect of over 60% in size
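HEK 293 cells at 250 cells/well were exposed to compounds by pintool transfer for 48 or 72 hr at 37 degree Celsius, 5% CO2. Viability was read as ATP-coupled luminescence with CellTiter-Glo after 10 min at room temperature.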
Numbers stand for hits; ! = a repeat was not active. Only some compounds are listed: those with a hit (about 11% of all), similar ones and a draw of the others. Unless noted, the call rests on the fitted dose curve; in most records, active means well fitted curve in the direction sought with a large enough effect; inconclusive means small, poorly fitted or top-dose-only effect, or another doubt; inactive means no such curve, though single readings can be large; an effect the other way counts as inactive or inconclusive.

`COc1ccc(OC)c(NC(=O)Cn2cccc2-c2nc(-c3ccc(F)cc3)no2)c1` gave hNpr1 antagonist inactive, FLuc inh inactive, 3T3 cytotox inconclusive and HEK293 tox inconclusive.
`CCOc1cccc(CN2CCCC23Cc2ccccc2CNC3=O)c1` (stereo not given) gave 3T3 cytotox inconclusive and HEK293 tox 79.4µM!.
CSc1ccc(-c2noc(-c3ncn4c3COC(c3ccccc3Cl)C4)n2)cc1 (stereo not given) was read as hNpr1 antagonist inactive, FLuc inh inactive, 3T3 cytotox inconclusive and HEK293 tox inconclusive.
`COc1ccccc1-c1ccnc(-c2nnc(C)n2Cc2ccccc2)c1` gave hNpr1 antagonist inactive, FLuc inh inconclusive, 3T3 cytotox inconclusive and HEK293 tox 71µM.
Screening Cc1c(-c2ccccc2F)[nH]c2ccc(CNC(=O)CCc3cnccn3)cc12 returned hNpr1 antagonist inactive, FLuc inh inconclusive, 3T3 cytotox inconclusive and HEK293 tox inconclusive.
Screening CN(C)c1cc(N2CCCC(NC(=O)Cc3ccc(F)cc3)C2)ncn1 (stereo not given) returned hNpr1 antagonist inactive, FLuc inh inactive, 3T3 cytotox inactive and HEK293 tox inactive.
O=C(N[C@@H]1COCC[C@H]1OCc1ccccn1)c1cnc(C2CC2)nc1 was read as hNpr1 antagonist inactive, FLuc inh inactive, 3T3 cytotox inactive and HEK293 tox inactive.
Screening CCCN1CC[C@H]2COC(=O)N2c2cc(F)ccc2C1 returned hNpr1 antagonist inactive, FLuc inh inactive, 3T3 cytotox inactive and HEK293 tox inactive.
`COc1ccccc1-c1ccc(CN2CCC(NC(=O)c3ccc(C(F)(F)F)cc3)C2)cc1` (stereo not given) gave 3T3 cytotox inconclusive and HEK293 tox 25µM.
OC[C@@H]1CN(Cc2cccc(F)c2)C[C@H]1c1nc(-c2ccncc2)no1 was read as hNpr1 antagonist inactive, FLuc inh inactive, 3T3 cytotox inactive and HEK293 tox 45µM.
For CC(=O)NC1CC2(CCN(C(=O)C3CCN(C)CC3)CC2)c2ccccc21 (stereo not given) the results were 3T3 cytotox 35µM and HEK293 tox 45µM.
CN(C)c1cc(N2CCCC(N)C2)ncn1 (stereo not given) was read as hNpr1 antagonist inactive, FLuc inh inactive, 3T3 cytotox inactive and HEK293 tox inactive.
For CC(C)C(=O)Nc1cc(C2CC2)nn1C the results were 3T3 cytotox inactive and HEK293 tox inactive.
Screening CC(C)c1noc([C@@H]2Cc3nc[nH]c3CN2Cc2ccc(F)cc2)n1 returned hNpr1 antagonist inactive, FLuc inh inactive, 3T3 cytotox inconclusive and HEK293 tox inconclusive.
`CC(C)(O)CCc1cccc(C(=O)NCCCc2ccccn2)c1` gave hNpr1 antagonist inactive, FLuc inh inconclusive, 3T3 cytotox inactive and HEK293 tox inactive.
For CN(C)CCNC(=O)c1nc2nc(-c3ccccc3)c(-c3cccnc3)cc2n1C the results were hNpr1 antagonist inactive, FLuc inh inactive, 3T3 cytotox inconclusive and HEK293 tox inconclusive.
`CC(C)(C)c1nnc2ccc(C(=O)NCc3ccccc3)cn12` gave 3T3 cytotox inconclusive and HEK293 tox inactive.
Screening CN1CCN(CCNC(=O)c2cc(-c3ccccc3)cn2C)CC1 returned hNpr1 antagonist inactive, FLuc inh inactive, 3T3 cytotox inactive and HEK293 tox inactive.
Screening Cn1ncc2c(C(=O)Nc3cccc(Cl)c3)cc(-c3cccc(F)c3)nc21 returned 3T3 cytotox inconclusive and HEK293 tox 35µM.
Cc1ccsc1-c1nc(C2CC(=O)N(C3CCCCC3)C2)no1 (stereo not given) was read as hNpr1 antagonist inactive, FLuc inh inactive, 3T3 cytotox inactive and HEK293 tox 79µM.
`O=C(Cc1ccc(F)cc1)N1CCC2(CC1)CC(c1cccc(C(F)(F)F)c1)=NO2` gave 3T3 cytotox 40µM and HEK293 tox 50µM.
`CC(C)C(=O)N1CCOc2ccc(CN3CCCCCC3)cc2C1` gave 3T3 cytotox inactive and HEK293 tox inconclusive.
For Nc1cccn2nc(-c3cccnc3)nc12 the results were hNpr1 antagonist inactive, FLuc inh inconclusive, 3T3 cytotox inactive and HEK293 tox inactive.
Screening COc1ccc(NC(=O)N2CCC(Oc3ccc(-c4noc(C5CC5)n4)cc3)C2)cc1 (stereo not given) returned hNpr1 antagonist inconclusive, FLuc inh inconclusive, 3T3 cytotox inactive and HEK293 tox inconclusive.
`O=C(c1cc2n(n1)CC(c1ccc3c(c1)OCO3)OC2)N1CCN(c2ccccc2)CC1` (stereo not given) gave hNpr1 antagonist inconclusive, FLuc inh inactive, 3T3 cytotox inconclusive and HEK293 tox inconclusive.
For Cc1cc(C)cc(-c2ccc(CN3CCCC(NC(=O)c4cccnc4)C3)cc2)c1 (stereo not given) the results were 3T3 cytotox 20µM and HEK293 tox 20µM.
Screening Cc1noc(C)c1-c1cc2c(cc(C)n2CCN(C)C)c(Nc2ccn(C)n2)n1 returned hNpr1 antagonist inactive, FLuc inh inactive, 3T3 cytotox inconclusive and HEK293 tox 89µM.
For CN(Cc1cc(C[C@@H]2C[C@H](NCc3cccnc3)C2(C)C)no1)c1ccccc1 the results were hNpr1 antagonist inconclusive, FLuc inh inactive, 3T3 cytotox inconclusive and HEK293 tox 63µM.
For COc1ccccc1CC(=O)N1CCN(c2cc(-c3cccs3)[nH]n2)CC1 the results were hNpr1 antagonist inconclusive, FLuc inh inactive, 3T3 cytotox inconclusive and HEK293 tox 39.8µM.
`COCCN(C)C(=O)c1ccc2c(c1)NC(C)(COc1cccnc1)CO2` (stereo not given) gave hNpr1 antagonist inconclusive, FLuc inh inactive, 3T3 cytotox inconclusive and HEK293 tox inconclusive.
Screening CC(C)CCN1CCOc2cc(C(=O)NCc3ccccc3)ccc2C1 returned hNpr1 antagonist inactive, FLuc inh inactive, 3T3 cytotox inconclusive and HEK293 tox inconclusive.
Screening O=C(NC1CCN(c2cc(-c3ccccc3)[nH]n2)CC1)c1ccccc1 returned hNpr1 antagonist inactive, FLuc inh inactive, 3T3 cytotox inconclusive and HEK293 tox inconclusive.
Screening Cc1ccc(Nc2ccnc(N3CCC(C(=O)N4CCC(Cc5ccccc5)CC4)CC3)n2)cc1 returned 3T3 cytotox inconclusive and HEK293 tox 35µM.
Screening Cc1cccc(-n2nc(C)c(CCC(=O)N(C)C(C)C)c2Oc2ccccc2)c1 returned hNpr1 antagonist inactive, FLuc inh inactive, 3T3 cytotox 16µM and HEK293 tox 40µM.
`COc1cccc(-c2ccc(C(=O)NCCNC(=O)c3ccc(Cl)nc3)cc2)c1` gave 3T3 cytotox inactive and HEK293 tox inconclusive.
`CN(Cc1cccc(C(F)(F)F)c1)C(=O)c1cccc(Cl)c1` gave hNpr1 antagonist inactive, FLuc inh inactive, 3T3 cytotox inconclusive and HEK293 tox 100µM.
For Cn1nnnc1C1CCCN(C(=O)COc2ccccc2)C1 (stereo not given) the results were 3T3 cytotox inactive and HEK293 tox inactive.
`NC1CC(c2cc(N3CCN(CCOc4ccccc4)CC3)ncn2)C1` (stereo not given) gave hNpr1 antagonist inactive, FLuc inh inactive, 3T3 cytotox inconclusive and HEK293 tox 22µM.
